In article PMC5700166:
Residue numbers refer to the chain shown, from its start.

How the values were obtained:
Assay in all cases: protein-binding microarray (PBM); PBM: ~300 nM protein, 6 mM HEPES pH 7.8, 80 mM KCl, 0.5 mM EDTA, 0.5 mM EGTA, 6% glycerol, 35 ng/ul poly-dIdC, 1% milk, 1 h, room temperature; Ap Aiptasia and Nv Nematostella (sea anemones) / Co Capsaspora / Aq Amphimedon (sponge) / Dm Drosophila / Hu human; RHD is the Rel homology domain; high values mean tight binding
Details in all cases: dsDNA, one strand shown
GST-Ap-NF-kB RHD = target: T1, GST-Ap-NF-kB RHD (Exaiptasia pallida (Aiptasia), UniProt A0A913YAJ5 2-422)
T1 sequence: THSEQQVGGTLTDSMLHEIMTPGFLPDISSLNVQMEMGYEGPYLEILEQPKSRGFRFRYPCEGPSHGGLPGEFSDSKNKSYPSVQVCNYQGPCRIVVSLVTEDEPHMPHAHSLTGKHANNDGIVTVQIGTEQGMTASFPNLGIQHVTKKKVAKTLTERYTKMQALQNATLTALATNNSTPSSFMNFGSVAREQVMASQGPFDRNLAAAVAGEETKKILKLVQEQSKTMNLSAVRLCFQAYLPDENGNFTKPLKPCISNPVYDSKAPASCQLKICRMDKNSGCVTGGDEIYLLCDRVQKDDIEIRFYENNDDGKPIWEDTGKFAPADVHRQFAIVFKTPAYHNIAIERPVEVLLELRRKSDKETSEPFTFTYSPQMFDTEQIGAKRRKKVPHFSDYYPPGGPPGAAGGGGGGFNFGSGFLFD

[1] = target: T2, GST-Nv-NF-kB (Cys allele) (Nematostella vectensis, UniProt E5G601 2-411)
T2 sequence: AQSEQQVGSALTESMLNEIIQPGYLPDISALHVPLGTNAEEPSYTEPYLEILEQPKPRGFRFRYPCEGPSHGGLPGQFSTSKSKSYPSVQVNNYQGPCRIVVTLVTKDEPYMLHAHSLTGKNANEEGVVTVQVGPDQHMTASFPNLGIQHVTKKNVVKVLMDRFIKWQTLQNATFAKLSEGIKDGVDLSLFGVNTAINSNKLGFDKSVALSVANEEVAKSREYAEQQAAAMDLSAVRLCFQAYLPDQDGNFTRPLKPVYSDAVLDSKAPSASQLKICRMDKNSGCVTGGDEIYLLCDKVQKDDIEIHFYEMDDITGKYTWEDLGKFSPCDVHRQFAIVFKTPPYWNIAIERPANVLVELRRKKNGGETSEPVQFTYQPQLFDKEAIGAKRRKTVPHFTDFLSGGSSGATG

[2] = target: T3, GST-Nv-NF-kB (Ser allele) (Nematostella vectensis, UniProt A7UNT2 2-411)
T3 sequence: T2 sequence with Q21R, C66S, S207N, E215Q, V217A, E225K, A268E, D399E

GST-Co-NF-kB = target: T4, GST-Co-NF-kB (Capsaspora owczarzaki, UniProt F1ARL5 200-546)
T4 sequence: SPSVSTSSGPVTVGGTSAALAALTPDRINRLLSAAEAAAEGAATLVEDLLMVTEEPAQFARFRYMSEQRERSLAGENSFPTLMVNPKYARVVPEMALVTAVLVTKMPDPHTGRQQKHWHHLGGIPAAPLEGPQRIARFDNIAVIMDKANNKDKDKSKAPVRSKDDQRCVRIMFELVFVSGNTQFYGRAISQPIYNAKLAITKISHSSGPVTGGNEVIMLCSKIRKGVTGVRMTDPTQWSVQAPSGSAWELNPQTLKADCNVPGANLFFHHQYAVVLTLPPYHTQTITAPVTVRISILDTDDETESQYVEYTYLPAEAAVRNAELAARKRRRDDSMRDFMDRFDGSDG

GST-Dm-Relish = target: T5, GST-Dm-Relish (Drosophila melanogaster, UniProt Q94527 99-473)
T5 sequence: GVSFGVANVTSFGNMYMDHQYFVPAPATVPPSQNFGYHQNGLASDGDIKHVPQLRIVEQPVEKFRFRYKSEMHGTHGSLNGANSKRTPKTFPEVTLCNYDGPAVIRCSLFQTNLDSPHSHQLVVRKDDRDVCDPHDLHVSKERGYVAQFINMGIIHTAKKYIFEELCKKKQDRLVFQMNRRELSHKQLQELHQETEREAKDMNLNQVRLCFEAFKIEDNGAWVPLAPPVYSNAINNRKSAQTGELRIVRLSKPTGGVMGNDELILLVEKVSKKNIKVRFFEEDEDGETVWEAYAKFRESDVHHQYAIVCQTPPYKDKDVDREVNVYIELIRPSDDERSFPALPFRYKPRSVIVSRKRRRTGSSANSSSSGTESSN

GST-Aq-NF-kB = target: T6, GST-Aq-NF-kB (Amphimedon queenslandica, UniProt A9Y5G7 2-389)
T6 sequence: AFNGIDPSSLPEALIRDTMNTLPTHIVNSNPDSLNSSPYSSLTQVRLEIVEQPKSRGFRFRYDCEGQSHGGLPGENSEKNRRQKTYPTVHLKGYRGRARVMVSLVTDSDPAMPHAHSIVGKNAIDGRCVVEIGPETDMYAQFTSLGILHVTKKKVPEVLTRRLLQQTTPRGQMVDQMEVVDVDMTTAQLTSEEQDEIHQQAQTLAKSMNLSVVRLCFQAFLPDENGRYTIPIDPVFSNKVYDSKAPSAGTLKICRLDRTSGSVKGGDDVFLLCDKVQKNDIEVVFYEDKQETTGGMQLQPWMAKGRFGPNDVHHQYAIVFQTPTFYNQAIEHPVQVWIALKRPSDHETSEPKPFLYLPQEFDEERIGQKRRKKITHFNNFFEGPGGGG

GST-Hu-p50 = GST-Hu-p50 (Homo sapiens, UniProt P19838 7-356)
GST-Hu-p50, sequence (P19838 7-356): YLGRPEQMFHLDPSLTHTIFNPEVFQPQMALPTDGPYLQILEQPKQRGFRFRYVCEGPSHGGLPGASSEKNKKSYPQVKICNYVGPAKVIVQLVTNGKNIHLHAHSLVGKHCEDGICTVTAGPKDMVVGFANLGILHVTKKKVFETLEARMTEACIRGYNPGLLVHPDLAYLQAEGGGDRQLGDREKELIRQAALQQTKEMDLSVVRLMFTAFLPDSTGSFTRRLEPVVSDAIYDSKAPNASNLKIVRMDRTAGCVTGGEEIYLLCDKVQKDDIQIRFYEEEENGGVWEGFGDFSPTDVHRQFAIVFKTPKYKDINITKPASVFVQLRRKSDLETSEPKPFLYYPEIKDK

“CCGATTAACATCAAAAGTCCCCGTGATGTTAATCGGGTCTTGATTCGCTTGACGCTGCTG” gave a binding signal (GST-Ap-NF-kB RHD) of 8.32 z-score, a binding signal [1] of 8.18 z-score and a binding signal [2] of 7.85 z-score. It also gave a binding signal (GST-Co-NF-kB) of 4.26 z-score, a binding signal (GST-Dm-Relish) of 9.25 z-score and a binding signal (GST-Aq-NF-kB) of 7.44 z-score. The binding signal (GST-Hu-p50) was 6.58 z-score.

Work on “CCGATTAACATCACCCTGGGAAATGATGTTAATCGGGTCTTGATTCGCTTGACGCTGCTG” yielded a binding signal (GST-Ap-NF-kB RHD) of 1.68 z-score, a binding signal [1] of 1.49 z-score and a binding signal [2] of 1.51 z-score. It also gave a binding signal (GST-Co-NF-kB) of 3.42 z-score, a binding signal (GST-Dm-Relish) of 1.08 z-score and a binding signal (GST-Aq-NF-kB) of 1.74 z-score. It also gave a binding signal (GST-Hu-p50) of 2.25 z-score.

“CCGATTAACATCAACACCCCCCTTGATGTTAATCGGGTCTTGATTCGCTTGACGCTGCTG” showed a binding signal (GST-Ap-NF-kB RHD) of 4.56 z-score, a binding signal [1] of 3.85 z-score and a binding signal [2] of 3.96 z-score. For the same sequence, the binding signal (GST-Co-NF-kB) was 2.8 z-score, the binding signal (GST-Dm-Relish) was 5.23 z-score and the binding signal (GST-Aq-NF-kB) was 5.24 z-score. It also gave a binding signal (GST-Hu-p50) of 4.37 z-score.

Sequence “CCGATTAACATCAGGGGGGTAACTGATGTTAATCGGGTCTTGATTCGCTTGACGCTGCTG” has a binding signal (GST-Ap-NF-kB RHD) of 5.83 z-score, a binding signal [1] of 4.16 z-score and a binding signal [2] of 4.34 z-score. It also gave a binding signal (GST-Co-NF-kB) of 6.37 z-score, a binding signal (GST-Dm-Relish) of 4.31 z-score and a binding signal (GST-Aq-NF-kB) of 4.37 z-score. The binding signal (GST-Hu-p50) was 4.07 z-score.

“CCGATTAACATCAAGACTCCCCCTGATGTTAATCGGGTCTTGATTCGCTTGACGCTGCTG” showed a binding signal (GST-Ap-NF-kB RHD) of 6.35 z-score, a binding signal [1] of 5.25 z-score and a binding signal [2] of 5.92 z-score. The binding signal (GST-Co-NF-kB) was 5.87 z-score, the binding signal (GST-Dm-Relish) was 4.5 z-score and the binding signal (GST-Aq-NF-kB) was 5.15 z-score. For the same sequence, the binding signal (GST-Hu-p50) was 5.69 z-score.

“CCGATTAACATCAGGACATTCCCTGATGTTAATCGGGTCTTGATTCGCTTGACGCTGCTG” gave a binding signal (GST-Ap-NF-kB RHD) of 2.97 z-score, a binding signal [1] of 4.82 z-score and a binding signal [2] of 2.96 z-score. The binding signal (GST-Co-NF-kB) was 1.36 z-score, the binding signal (GST-Dm-Relish) was 3.89 z-score and the binding signal (GST-Aq-NF-kB) was 6.9 z-score. For the same sequence, the binding signal (GST-Hu-p50) was 3.21 z-score.

In the case of “CCGATTAACATCAAATATCCCCCTGATGTTAATCGGGTCTTGATTCGCTTGACGCTGCTG”, the binding signal (GST-Ap-NF-kB RHD) is reported as 8.79 z-score, the binding signal [1] is reported as 8.51 z-score and the binding signal [2] is reported as 8.83 z-score. For the same sequence, the binding signal (GST-Co-NF-kB) was 8.39 z-score, the binding signal (GST-Dm-Relish) was 7.63 z-score and the binding signal (GST-Aq-NF-kB) was 6.9 z-score. The binding signal (GST-Hu-p50) was 6.58 z-score.

With “CCGATTAACATCAAAAAAACCCCTGATGTTAATCGGGTCTTGATTCGCTTGACGCTGCTG” the binding signal (GST-Ap-NF-kB RHD) was 9.17 z-score, the binding signal [1] was 10 z-score and the binding signal [2] was 9.69 z-score. For the same sequence, the binding signal (GST-Co-NF-kB) was 3.62 z-score, the binding signal (GST-Dm-Relish) was 9.78 z-score and the binding signal (GST-Aq-NF-kB) was 8.79 z-score. It also gave a binding signal (GST-Hu-p50) of 7.76 z-score.

“CCGATTAACATCAGAAAATTCCCTGATGTTAATCGGGTCTTGATTCGCTTGACGCTGCTG” showed a binding signal (GST-Ap-NF-kB RHD) of 6.03 z-score, a binding signal [1] of 9.51 z-score and a binding signal [2] of 8 z-score. For the same sequence, the binding signal (GST-Co-NF-kB) was 4.76 z-score, the binding signal (GST-Dm-Relish) was 7.55 z-score and the binding signal (GST-Aq-NF-kB) was 7.67 z-score. The binding signal (GST-Hu-p50) was 6.47 z-score.

“CCGATTAACATCACGGGAAATTCTGATGTTAATCGGGTCTTGATTCGCTTGACGCTGCTG” showed a binding signal (GST-Ap-NF-kB RHD) of 5.1 z-score, a binding signal [1] of 6.52 z-score and a binding signal [2] of 5.98 z-score. The binding signal (GST-Co-NF-kB) was 5.06 z-score, the binding signal (GST-Dm-Relish) was 3.57 z-score and the binding signal (GST-Aq-NF-kB) was 6.47 z-score. For the same sequence, the binding signal (GST-Hu-p50) was 4.83 z-score.

“CCGATTAACATCAAGGGGGGGCGTGATGTTAATCGGGTCTTGATTCGCTTGACGCTGCTG” gave a binding signal (GST-Ap-NF-kB RHD) of 4.19 z-score, a binding signal [1] of 4.66 z-score and a binding signal [2] of 4.86 z-score. It also gave a binding signal (GST-Co-NF-kB) of 3.83 z-score, a binding signal (GST-Dm-Relish) of 3.7 z-score and a binding signal (GST-Aq-NF-kB) of 4.52 z-score. For the same sequence, the binding signal (GST-Hu-p50) was 4.17 z-score.

“CCGATTAACATCAAGAAGTCCCCTGATGTTAATCGGGTCTTGATTCGCTTGACGCTGCTG” was tested, and the binding signal (GST-Ap-NF-kB RHD) was 7.72 z-score, the binding signal [1] was 7.86 z-score and the binding signal [2] was 7.55 z-score. It also gave a binding signal (GST-Co-NF-kB) of 3.14 z-score, a binding signal (GST-Dm-Relish) of 7.58 z-score and a binding signal (GST-Aq-NF-kB) of 6.79 z-score. For the same sequence, the binding signal (GST-Hu-p50) was 6.73 z-score.
